Source: PubChem BioAssay (NCI)
About 83,000 compounds went through this panel and 20% of them were active in at least one assay; those are over-represented in the sample as a whole.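 Compound tested at a single concentration for 48 hours in 96-well plates; a percent growth value below 10 was scored as active.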 Active and inactive are the calls of the source.

Each molecule was assayed on HOP-62 NSCLC (assay: NCI-60 one-dose screen, 48 h (100 = growth as untreated, 0 = no growth, -100 = all killed)). Settings: 10 µM unless noted.
Experimental: Growth inhibition of the HOP-62 human Non-Small Cell Lung tumor cell line is measured as a screen for anti-cancer activity. Cells are grown in 96 well plates and exposed to the test compound for 48 hours. Compounds are tested at a single concentration, which is 10^-5 M for most compounds. The reported endpoint is percent growth (GI% or GIPRCNT), where numbers from 0 - 100% represent growth inhibition, and numbers from -100% - 0 represent cell death. For example, a value of 40 represents 60% growth inhibition. A value of 0 means no net growth occurred over the course of the experiment. A value of -40 indicates 40% of cells at the beginning of the experiment died by the end of the experiment. A value of -100 means all cells are dead at the end of the experiment.
NCI-60 Human Tumor Cell Lines Screen was performed using the standard one-dose NCI protocol, which is described in more detail at https://dtp.cancer.gov/discovery_development/nci-60/default.htm.
Compounds with GIPRCNT values below 10 were considered active. Activity score was based on GIPRCNT using the following formula: […]
Score is 0 for GIPRCNT values of 100 or above, 50 for GIPRCNT values of 0, and 100 for GIPRCNT values of -100.
For `CCCC1CCCCN1C(=O)OCC(C)C` (stereo not given), the growth was 118% (inactive). For `COc1cccc(-c2nn(-c3ccccc3)cc2-c2ccnc(NCCCNS(=O)(=O)c3cccc(F)c3)c2)c1`, the growth was 54.1% (inactive). `Brc1ccc2c(c1)c(-c1nc(-c3c[nH]c4ncccc34)cs1)cn2CCCN1CCCCC1` was tested, and the growth was -66.7% (active). In the case of `Cc1cc2nc3c4cc(Cl)ccc4n(CCN(C)C)c3nc2cc1C`, the growth is reported as 22.1% (inactive). `Cc1ccncc1C(=O)O` was tested, and the growth was 113% (inactive). For `Cc1ccc(C)c2c1CCC2C(C)C` (stereo not given), the growth was 101% (inactive). `COc1ccc(-n2c(/C=C/c3ccc(O)c(OC)c3)cc(/C=C/c3ccc(O)c(OC)c3)nc2=O)cc1` was tested, and the growth was 63.4% (inactive). In the case of `Cn1cc(-c2csc(-c3cn(C(=O)OC(C)(C)C)c4ccccc34)n2)c2cccnc21`, the growth is reported as 73.7% (inactive). `Nc1nc2c3ccncc3cc(-c3cccc(Cl)c3)c2c2cnccc12` was tested, and the growth was 44.1% (inactive). In the case of `CC(=O)OC[C@]12CC[C@@H](/C(C)=N/O)[C@@H]1[C@H]1CC[C@@H]3[C@@]4(C)CCCNC(C)(C)[C@@H]4CC[C@@]3(C)[C@]1(C)CC2`, the growth is reported as 85.2% (inactive). In the case of `Brc1ccc2[nH]cc(-c3nc(-c4c[nH]c5ncccc45)cs3)c2c1`, the growth is reported as 56.6% (inactive). For `O=Cc1nc2ccccc2[nH]1`, the growth was 90.1% (inactive). For `CC(C)(C)c1ccc(OCCCCCCCN2CCNCC2)cc1`, the growth was 54% (inactive). In the case of `c1ccc2[nH]c(-c3cc(-c4ccc5c(c4)OCO5)n[nH]3)nc2c1`, the growth is reported as 62.6% (inactive). For `Cn1c(/C(C#N)=C/c2ccc3ccccc3c2)cc2ccccc21`, the growth was 38.2% (inactive). With `O=C1c2cc3c(cc2-c2c1c1ccc(Cl)cc1c(=O)n2C[C@H](O)[C@@H](O)[C@H](O)CO)OCO3` the growth was -43.1% (active). For `Brc1ccc(Cn2nnnc2-c2ccn(-c3ccccc3)n2)cc1`, the growth was 74.3% (inactive). For `C=C(C)[C@@H]1CC[C@]2(C(=O)NNC(=O)c3cccnc3)CC[C@]3(C)[C@H](CC[C@@H]4[C@@]5(C)CCCNC(C)(C)[C@@H]5CC[C@]43C)[C@@H]12`, the growth was 84.9% (inactive). `COc1ccc(-c2nc(Nc3ccc(-c4nc5ccccc5[nH]4)cc3)nc(N3CCOCC3)n2)cc1` was tested, and the growth was -27.3% (active). With `COc1ccc(C2NC(=O)Nc3ccccc32)c(OC)c1` (stereo not given) the growth was 98.5% (inactive). For `Clc1ccccc1-c1nc(Nc2nc3ccccc3s2)nc(C(Cl)(Cl)Cl)n1`, the growth was 40.5% (inactive). With `COc1cc(-c2cc3ncccc3c3nc(OCCN(C)C)c4cccnc4c23)cc(OC)c1OC` the growth was -45.6% (active). For `Cc1cc(N=O)cc(C(C)(C)C)c1O`, the growth was 90% (inactive). In the case of `COc1ccc2c(c1)c(-c1nc(-c3cn(C)c4ncccc34)cs1)cn2CCN`, the growth is reported as 77.1% (inactive). With `O=C(c1ccccc1)C(CN1CCOCC1)c1ccccc1` (stereo not given) the growth was 81% (inactive). `Cn1cnc2c1c(=O)n(CCC(=O)Nc1ccc(F)cc1)c(=O)n2C` was tested, and the growth was 100% (inactive). In the case of `Cc1cc(C=O)c(C)c2c1[nH]c1ccccc12`, the growth is reported as 103% (inactive). For `CC(C)(C)CC(C)(C)c1ccc(OCCOCC[N+](C)(C)CC(=O)[O-])cc1`, the growth was 106% (inactive). `CN(C)c1ccc(N=C2C=CC(=O)C=C2)cc1` was tested, and the growth was 107% (inactive). For `COc1cccc2c1C(=O)c1c(O)c3c(c(O)c1C2=O)C[C@@](O)(C(=O)CO)C[C@@H]3OC1C[C@H](N)[C@H](O)[C@H](C)O1` (stereo not given in full), the growth was -29.2% (active). `c1cc(N2CCCC2)c2nc(-c3[nH]ncc3Nc3ncnc4[nH]ccc34)[nH]c2c1` was tested, and the growth was -13.6% (active). For `Fc1ccc2c(c1)c(-c1nc(-c3c[nH]c4ncccc34)cs1)cn2CCCN1CCCCC1`, the growth was 65.3% (inactive). In the case of `CCSc1sc(-c2ccc(C)cc2)nc1[P+](c1ccccc1)(c1ccccc1)c1ccccc1`, the growth is reported as -10.3% (active). `CCC(=O)c1c(C)[nH]c(C)c1C` was tested, and the growth was 77.8% (inactive). With `C=C(C)[C@@H]1CC[C@]2(C)[C@H](CC=C3[C@@H]4CC(C)(C)CC[C@]4(C(=O)OC)CC[C@]32C)[C@@]1(C)CC/C(N)=N/O` the growth was 79.3% (inactive). With `C/C(Cc1ccc(Cl)cc1)=C(/c1ccc(Cl)cc1)c1ccc(OCCN2CCCC2)cc1` the growth was 91.7% (inactive). In the case of `COc1cc2[nH]c(C(=O)c3cc(OC)c(OC)c(OC)c3)c(N)c2cc1C#CCO`, the growth is reported as 28.3% (inactive). For `CC(=O)N1N=C(c2ccc(C)cc2)CC1c1ccc(Oc2ccc(Br)cc2)cc1` (stereo not given), the growth was 83.6% (inactive). With `O=C(/C=C/c1ccc2ccccc2c1)Nc1ncc(Cc2ccccc2)s1` the growth was 56.7% (inactive). With `COc1ccc(OCC(CO)N2CCN(c3ccccc3)CC2)cc1` (stereo not given) the growth was 118% (inactive).
